Results reported in the supplement of paper PMC9492666.
Where a name gives a salt, the structure may show the parent alone.

Columns and labels:
HCC1937 = assay: relative cell viability, compound + RSL3, vs DMSO (fraction of DMSO control); higher = less growth inhibition; settings: 72 h
MDA-MB-231 = assay: as above; settings: 72 h
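Also: breast cancer cell viability read out with the CCK-8 kit after co-treatment of each compound with the ferroptosis inducer RSL3.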

Row | Compound | relative cell viability (HCC1937) | relative cell viability (MDA-MB-231)
1 | Cn1nc(C(=O)N(Cc2ccccc2)Cc2ccc(C(=O)O)cc2)c2c1-c1cc(Cl)ccc1OC2 [Nidufexor] + COC(=O)c1ccc([C@H]2c3[nH]c4ccccc4c3C[C@H](C(=O)OC)N2C(=O)CCl)cc1 [RSL3] | 0.488 | 0.673
2 | CC(C)(O)c1ccccc1CC[C@@H](SCC1(CC(=O)O)CC1)c1cccc(/C=C/c2ccc3ccc(Cl)cc3n2)c1 [Montelukast] + COC(=O)c1ccc([C@H]2c3[nH]c4ccccc4c3C[C@H](C(=O)OC)N2C(=O)CCl)cc1 [RSL3] | 0.589 | 0.484
3 | Cc1ccc(/C=C2\SC(=S)N(CCCCCC(=O)Nc3ccc(C(=O)O)c(O)c3)C2=O)cc1 + COC(=O)c1ccc([C@H]2c3[nH]c4ccccc4c3C[C@H](C(=O)OC)N2C(=O)CCl)cc1 [RSL3] | 0.632 | 0.577
4 | C=C(C)[C@@H]1CCC2=CC(=O)C[C@@H](C)[C@]2(C)C1 [Nootkatone] + COC(=O)c1ccc([C@H]2c3[nH]c4ccccc4c3C[C@H](C(=O)OC)N2C(=O)CCl)cc1 [RSL3] | 0.509 | 0.613
5 | CSc1ccc(C(=O)/C=C/c2cc(C)c(OC(C)(C)C(=O)O)c(C)c2)cc1 [Elafibranor] + COC(=O)c1ccc([C@H]2c3[nH]c4ccccc4c3C[C@H](C(=O)OC)N2C(=O)CCl)cc1 [RSL3] | 0.83 | 0.685
6 | CCc1ccc(N(CC(C)C)S(=O)(=O)c2ccc(OCC3CCOCC3)c(CO)c2)cc1 + COC(=O)c1ccc([C@H]2c3[nH]c4ccccc4c3C[C@H](C(=O)OC)N2C(=O)CCl)cc1 [RSL3] | 0.53 | 0.581
7 | CCc1ccc(CCOc2ccc(CC3SC(=O)NC3=O)cc2)nc1 (stereo not given) [Pioglitazone] + COC(=O)c1ccc([C@H]2c3[nH]c4ccccc4c3C[C@H](C(=O)OC)N2C(=O)CCl)cc1 [RSL3] | 0.919 | 0.629
8 | CC1(N)CCN(c2cnc(-c3cccc(Cl)c3Cl)c(N)n2)CC1 [SHP099 hydrochloride] + COC(=O)c1ccc([C@H]2c3[nH]c4ccccc4c3C[C@H](C(=O)OC)N2C(=O)CCl)cc1 [RSL3] | 0.397 | 0.628
9 | O=C(ON1C(=O)CCC1=O)N1CCN(C(c2ccc(Cl)cc2)c2ccc(Cl)cc2)CC1 [Cravatt Reagent] + COC(=O)c1ccc([C@H]2c3[nH]c4ccccc4c3C[C@H](C(=O)OC)N2C(=O)CCl)cc1 [RSL3] | 0.55 | 0.716
10 | Cc1nc2c([nH]1)c(=O)n(C)c(=O)n2Cc1ccco1 [Furafylline] + COC(=O)c1ccc([C@H]2c3[nH]c4ccccc4c3C[C@H](C(=O)OC)N2C(=O)CCl)cc1 [RSL3] | 0.399 | 0.596
11 | COc1ccc(CN2CCC(c3ccc4nc(C(=O)N5CCN(Cc6ccc(C(F)(F)F)cc6)CC5)[nH]c4c3)CC2)cn1 + COC(=O)c1ccc([C@H]2c3[nH]c4ccccc4c3C[C@H](C(=O)OC)N2C(=O)CCl)cc1 [RSL3] | 0.351 | 0.562
12 | CCCC[S+]([O-])c1sc2nc(-c3cccs3)cc(-c3ccccc3)c2c1N (stereo not given) + COC(=O)c1ccc([C@H]2c3[nH]c4ccccc4c3C[C@H](C(=O)OC)N2C(=O)CCl)cc1 [RSL3] | 0.748 | 0.513
13 | Cc1cc(=O)oc2c(O)c(O)ccc12 [7,8-Dihydroxy-4-methylcoumarin] + COC(=O)c1ccc([C@H]2c3[nH]c4ccccc4c3C[C@H](C(=O)OC)N2C(=O)CCl)cc1 [RSL3] | 0.539 | 0.7
14 | OC[C@H]1O[C@@H](Oc2cc(O)cc(/C=C/c3ccc(O)cc3)c2)[C@H](O)[C@@H](O)[C@@H]1O [Polydatin] + COC(=O)c1ccc([C@H]2c3[nH]c4ccccc4c3C[C@H](C(=O)OC)N2C(=O)CCl)cc1 [RSL3] | 0.749 | 0.608
15 | CCCCCC=CC(=O)CCc1ccc(O)c(OC)c1 [6-Shogaol] + COC(=O)c1ccc([C@H]2c3[nH]c4ccccc4c3C[C@H](C(=O)OC)N2C(=O)CCl)cc1 [RSL3] | 0.608 | 0.64
